The values below come from PubChem BioAssay (NCATS).

The structures appear in SMILES notation. Inconclusive results are not listed. A number with no mark means an inactive call. Activity calls are given as the source filed them. Calls come from the whole dose curve; as a rule, active = well fitted cell-killing curve with a large enough effect; inconclusive = small, poorly fitted or top-dose-only effect; inactive = no such curve, though single readings can be large or run the other way.
Potency is the fitted concentration of half-maximal effect.

The assay in a line: qHTS of pediatric cancer cell lines to identify multiple opportunities for drug repurposing: Confirmatory screen for Rh41 cells (AID 1347123).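 Note: 48 h compound exposure; nearly all actives have a fitted effect of over 60% in size.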 To be noted: Rh41 rhabdomyosarcoma cells, viability/cytotoxicity qHTS; series mostly up to 45.9 µM; activity change, negative = cytotoxic: at the top concentration. The source says: Drug repurposing or repositioning has been offered as a strategy for drug development in oncology programs. This approach has special potential for childhood cancers and other rare or orphan diseases, where the expected return on new drug development has been a disincentive to pharmaceuticals.
In this project we exploit the poly-pharmacology of drugs to discover new indications via phenotypic screening of a panel of 19 well-characterized cell lines derived from solid tumors seen in children and adolescents. The goal is to identify approved drugs with previously unrecognized anticancer properties that has the potential to reveal new mechanisms and biological processes involved in carcinogenesis or drug resistance. We employed a titration-based paradigm (quantitative high-throughput screening or qHTS), where all compounds were tested at multiple concentrations for their effect on cell viability. Concentration-response curves (CRCs) were derived directly from the primary screen, and both potency and efficacy values were used to identify compounds with robust bioactivity profiles. We screened the NIH Chemical Genomics Center (NCGC) Pharmaceutical Collection (NPC) and Mechanism Interrogation Plate (MIPE) small molecule collections of approved and investigational compounds against these cell lines; and measured metabolically active cells after 48 hours of compound treatment as a proxy for cell viability.
Assay Submitter: Nathalia J. Martinez, National Center for Advancing Translational Sciences, National Institutes of Health, Rockville, MD, USA; email: natalia.martinez@nih.gov
[1] Shen, M et al. Quantitative high-throughput phenotypic screening of pediatric cancer cell lines identifies multiple opportunities for drug repurposing. Oncotarget 2017 Dec 19;9(4):4758-4772. PMID 29435139.
The cells were obtained from University of North Carolina (UNC), Pediatric Preclinical Testing Program (PPT), and Coriell Institute (CI).
qHTS cell viability assay:
Cells were assayed in growth media at a density of 500-1,000 cells/well. Five microliters of cells were dispensed into 1,536-well, white, solid-bottom, TC-treated plates (Greiner Bio One) using a multidrop dispenser and incubated at 37 degrees C, 5% CO2, under a humidified atmosphere for 5 hours. Twenty-three nanoliters of compounds and controls (neutral control DMSO or positive control bortezomib at final concentration of 2.3 µM) were subsequently transferred by Kalypsys pintool. For primary screens, the MIPE collection was tested at 11-point dilutions (final concentrations range from 0.78 nM to 46 µM) and the NPC collection at 8-point dilutions (final concentrations range from 0.59 nM to 46 µM). Compounds tested in follow-up screens were assayed at 11-point dilutions. Cells were incubated for 48 hours, followed by addition of 3 µL of CellTiter-Glo (Promega). After a 15 min incubation at room temperature, samples were analyzed for luminescence intensity using a ViewLux High-throughput CCD imager equipped with clear filters.
Background: In qHTS, concentration-response curves come from the screen itself.
Turning to `CC(C)(C)c1cc(NC(=O)Nc2ccc(-c3cn4c(n3)sc3cc(OCCN5CCOCC5)ccc34)cc2)no1`, the Potency was 13100 nM (active).

Take `COc1cccc2c(NCc3ccccc3)nc(-n3c(N)nc4ccccc43)nc12`: the Potency is 208 nM (active).

Turning to `CC(C)(C)NC(=O)[C@H]1CN(Cc2cccnc2)CCN1C[C@@H](O)C[C@@H](Cc1ccccc1)C(=O)N[C@H]1c2ccccc2C[C@H]1O`, the Potency is 20800 nM (active).

For `COC(=O)[C@]12CCC(C)(C)C[C@@H]1[C@@H]1C(=O)C=C3[C@@]4(C)C=C(C#N)C(=O)C(C)(C)[C@@H]4CC[C@@]3(C)[C@]1(C)CC2`, the Potency is 2330 nM (active).

As to `CNC(=O)c1ccccc1Nc1nc(Nc2ccc(N3CCOCC3)cc2OC)ncc1Cl`, the Potency was 928 nM (active).

On to `CCN1CCN(Cc2ccc(-c3cc4c(N[C@H](C)c5ccccc5)ncnc4[nH]3)cc2)CC1`, for which the Potency was 1510 nM (active).

Take `CN(c1ncccc1CNc1nc(Nc2ccc3c(c2)CC(=O)N3)ncc1C(F)(F)F)S(C)(=O)=O`: the Potency was 3690 nM (active).

On to `Cn1c2ccccc2c2c3c(c4c5ccccc5n(CCC#N)c4c21)CNC3=O`, for which the Potency is 29300 nM (active).

As for `CC(=O)Nc1nc(C)c(-c2ccc(Cl)c(S(=O)(=O)NCCO)c2)s1`, the Potency is 5850 nM (active).

Turning to `CC=CC1=C(C(=O)O)N2C(=O)[C@H](NC(=O)[C@H](N)c3ccc(O)cc3)[C@@H]2SC1`, the “activity change, negative = cytotoxic” value is 7.2%.

For the compound `C=CC(=O)Nc1cccc(Oc2nc(Nc3ccc(N4CCN(C)CC4)cc3)ncc2Cl)c1`, the Potency is 2610 nM (active).

For the compound `Cc1c(Cn2c(C)nc3c(C(=O)O)cc(N4CCOCC4)cc32)cccc1C(F)(F)F`, the “activity change, negative = cytotoxic” value is -18%.

Turning to `O=C(C=Cc1cccnc1)NCCCCC1CCN(C(=O)c2ccccc2)CC1`, the “activity change, negative = cytotoxic” value is 0%.

With `Cc1cc(Nc2cc(NC(=O)c3c(Cl)cccc3Cl)ccn2)nc(N)n1`, the Potency is 269 nM (active).

With `Nc1ccccc1NC(=O)c1ccc(CNC(=O)OCc2cccnc2)cc1`, the Potency was 2400 nM (active).

`O=C(C=Cc1cccc(S(=O)(=O)Nc2ccccc2)c1)NO`: the Potency was 5370 nM (active).

For `CC(C)C[C@H](NC(=O)CNC(=O)c1cc(Cl)ccc1Cl)B(O)O`, the Potency is 165 nM (active).

In the case of `CC(C)CC(=O)Nc1n[nH]c2c1CN(C(=O)C1CCN(C)CC1)C2(C)C`, the Potency is 1310 nM (active).

In the case of `CN1CCN(Cc2ccc(NC(=O)Nc3ccc(Oc4cc(NC(=O)C5CC5)ncn4)cc3)cc2C(F)(F)F)CC1`, the Potency was 233 nM (active).

For the compound `Cc1cc(Nc2ncnc3ccc(-c4ccc(CNCCS(C)(=O)=O)o4)cc23)ccc1Oc1ccn2ncnc2c1`, the Potency is 2330 nM (active).

`COc1cc2nccc(Oc3ccc(NC(=O)C4(C(=O)Nc5ccc(F)cc5)CC4)cc3)c2cc1OC`: the Potency was 26100 nM (active).

Regarding `Cc1c(NC(=O)OC[C@@H]2COCCN2)cn2ncnc(Nc3ccc4c(cnn4Cc4cccc(F)c4)c3)c12`, the Potency is 16500 nM (active).

`Cc1c(CN2CCN(S(C)(=O)=O)CC2)sc2c(N3CCOCC3)nc(-c3cnc(N)nc3)nc12`: the Potency was 928 nM (active).

With `COC(=O)c1ccc2c(C(=Nc3ccc(N(C)C(=O)CN4CCN(C)CC4)cc3)c3ccccc3)c(O)[nH]c2c1`, the Potency is 8270 nM (active).

On to `CNC(=O)c1nn(C)c2c1C(C)(C)Cc1cnc(Nc3ccc(N4CCN(C)CC4)cc3)nc1-2`, for which the Potency is 3290 nM (active).

`CCNC(=O)Nc1ccc2ncc(Nc3ccc(C)cc3)nc2n1`: the “activity change, negative = cytotoxic” value is -10.4%.

In the case of `O=c1[nH]nc(Sc2ncc([N+](=O)[O-])s2)n1-c1ccc2c(c1)OCCO2`, the Potency is 10400 nM (active).

Regarding `COc1ccc(C=Cc2cc(OC)c(OC)c(OC)c2)cc1O`, the Potency was 10.4 nM (active).

In the case of `CC[C@@H]1C(=O)N(C)c2cnc(Nc3ccc(C(=O)NC4CCC(N5CCN(CC6CC6)CC5)CC4)cc3OC)nc2N1C(C)C` (stereo not given in full), the “activity change, negative = cytotoxic” value was 6.02%.

In the case of `C=CC(=O)Nc1cccc(Oc2nc(Nc3ccc(N4CCN(C)CC4)cc3OC)ncc2Cl)c1`, the Potency was 16500 nM (active).

In the case of `CCc1c2c(nc3ccc(O)cc13)-c1cc3c(c(=O)n1C2)COC(=O)[C@]3(O)CC`, the Potency was 261 nM (active).

Regarding `CC(=O)OCC(=O)[C@@]1(O)[C@H](C)C[C@H]2[C@@H]3C=C(C)C4=Cc5c(cnn5-c5ccccc5)C[C@]4(C)[C@@H]3[C@@H](O)C[C@@]21C`, the Potency was 13100 nM (active).

On to `CC(C)c1nn(-c2c(Cl)cccc2Cl)c2nc(Cc3ccc(OCCO)cc3)[nH]c(=O)c12`, for which the Potency is 131 nM (active).

`C=CC(=O)N1CCC[C@@H](n2nc(-c3ccc(Oc4ccccc4)cc3)c3c(N)ncnc32)C1`: the Potency is 14700 nM (active).

Turning to `COC(=O)Nc1ccc(-c2nc(N3CCOCC3)c3cnn(C4CCN(Cc5cccnc5)CC4)c3n2)cc1`, the Potency is 1310 nM (active).

For `COc1cc2c(Oc3ccc(NC(=O)C4(C(=O)Nc5ccc(F)cc5)CC4)cc3F)ccnc2cc1OCCCN1CCOCC1`, the Potency is 7370 nM (active).

As for `COc1cc(Nc2ncc(F)c(Nc3ccc4c(n3)N(COP(=O)(O)O)C(=O)C(C)(C)O4)n2)cc(OC)c1OC`, the Potency is 3290 nM (active).

As to `CCC1=C[C@@H]2CN(C1)Cc1c([nH]c3ccccc13)[C@@](C(=O)OC)(c1cc3c(cc1OC)N(C)[C@@H]1[C@@](O)(C(=O)OC)[C@H](OC(C)=O)[C@]4(CC)C=CCN5CC[C@]31[C@@H]54)C2`, the Potency was 369 nM (active).

Regarding `Cc1ccc(-c2ncn(-c3ccc(Nc4nccc(-c5cccc(N6CCOCC6)c5)n4)cc3)n2)cn1`, the Potency was 151 nM (active).

On to `CC1(C)CCC(c2ccc(Cl)cc2)=C(CN2CCN(c3ccc(C(=O)NS(=O)(=O)c4ccc(N[C@H](CCN5CCOCC5)CSc5ccccc5)c(S(=O)(=O)C(F)(F)F)c4)cc3)CC2)C1`, for which the “activity change, negative = cytotoxic” value was 21.3%.
